# PubChem BioAssay (NCI)
# This is part of a sample that, as a whole, favours compounds with a hit. Of some 83,000 tested, about 20% had one in any assay.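 Assay: single dose, 48 h. Readout: percent growth (0 = no net growth; negative = cell death). Active: <10.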 Active and inactive are the calls of the source.
# Test system: HL-60(TB) leukemia
# Experiment: NCI-60 one-dose screen, 48 h (100 = growth as untreated, 0 = no growth, -100 = all killed)
# Conditions: 10 µM unless noted
row,SMILES,growth
1,Cc1ccccc1N1C(c2ccccc2)=NNC12C=CC(=O)c1c(O)cccc12 (stereo not given),70.2% (inactive)
2,COc1cc(/C=C/C(=O)c2ccc(NC(=O)CSc3nnc(-c4cc(OC)c(OC)c(OC)c4)n3-c3ccccc3)cc2)cc(OC)c1OC,6.87% (active)
3,OCC1OC(O)C(O)C(O)C1O (stereo not given),120% (inactive)
4,CC1(C)CC[C@]2(CO)CC[C@]3(C)C(=CC[C@@H]4[C@@]5(C)CCNCC(C)(C)[C@@H]5CC[C@]43C)[C@@H]2C1,23.5% (inactive)
5,BrC1=C(Br)C(Br)(Br)C(Br)=C1Br,27.4% (inactive)
6,O=C1c2cccc3cccc(c23)C(=O)N1N1C(=O)c2cccc3c(N4CCNCC4)ccc(c23)C1=O,64.7% (inactive)
7,COc1ccc(C(=O)/C=C/c2c(Cl)c3c(c(OC)c2Cl)OCC(=O)N3)cc1,13.8% (inactive)
8,CCOC(=O)c1c(C)nc2c(c1N)CC(=O)N2Cc1ccc(OC)cc1,110% (inactive)
9,COc1ccccc1CNCCCN1C(=O)c2ccc3c4c(ccc(c24)C1=O)C(=O)N(CCCNCCCCN)C3=O,-42% (active)
10,CSc1nc2ccccc2cc1/C=[N+](\[O-])c1ccccc1,-13.4% (active)
11,O=C(Nc1ccc(Oc2ccc(F)cc2)c(Cl)c1)c1cccnc1,83.2% (inactive)
12,O=S1(=O)N(Cc2ccccc2)[C@@H](Cc2ccccc2)C2O[C@H]2[C@H](Cc2ccccc2)N1Cc1ccccc1 (stereo not given in full),46% (inactive)
13,CN(C)CCN(C)CC(C)(C)C(=O)/C=C/c1ccc(Cl)cc1,0.343% (active)
14,Oc1ccc(CN2CCC(N3CCOCC3)CC2)c2cccnc12,34.4% (inactive)
15,c1ccc2cc(-c3n(Cc4ccc5ccccc5n4)c4ccccc4[n+]3Cc3ccc4ccccc4n3)ccc2c1,-55.1% (active)
16,CCOC(=O)c1cc(C(=O)c2ccc(OC)c(OC)c2)n2ccc(/C=C/c3cc[n+](CC(=O)c4ccc(OC)c(OC)c4)cc3)cc12,88.6% (inactive)
17,O=C(COc1ccc(Cl)cc1Cl)Oc1coc(CSc2nc3ccccc3s2)cc1=O,100% (inactive)
18,N#Cc1ccc(Oc2ccc3ccc(=O)oc3c2)cc1,82.7% (inactive)
19,Cc1ccc2cc3c(N)c4c(C)ccc(C)c4nc3nc2c1,12.6% (inactive)
20,O=C1OC(Oc2ccc(Br)cc2)(c2ccccc2)c2ccccc21 (stereo not given),120% (inactive)

row,SMILES,growth
1,Fc1cccc(COc2ccc(Nc3ncnc4onc(-c5ccccc5)c34)cc2)c1,7.34% (active)
2,Cn1ccc(=O)c(C(=O)Nc2nsc3ccc([N+](=O)[O-])cc23)c1,54.9% (inactive)
3,COC(=O)c1ccc(NC(=O)c2ccc(-c3cccc([N+](=O)[O-])c3)o2)cc1,101% (inactive)
4,O=c1[nH]c(Nc2ccc(S(=O)(=O)O)cc2)nc2nc(Nc3ccc(NC(=S)Nc4ccccc4)cc3)nc(-c3ccc(O)cc3O)c12,120% (inactive)
5,O=C(Cn1cc(CN2C(=O)c3ccccc3S2(=O)=O)nn1)Nc1cccc(Cl)c1,103% (inactive)
6,COc1ccc(C2NC(=O)c3cc4c(cc3N2)OCO4)cc1 (stereo not given),-42% (active)
7,Cc1ccc(S(=O)(=O)NCCCNc2cc(-c3cn(C(C)(C)C)nc3-c3cccc(O)c3)ccn2)cc1,66.6% (inactive)
8,CCOc1ccc(-n2nc(C(=O)Nc3ccccc3)nc2-c2cc(OC)c(OC)c(OC)c2)cc1,32.9% (inactive)
9,CCOc1cccc(/C=N\Nc2nc(=O)cc(C(=O)OC)s2)c1O,72.8% (inactive)
10,O=C1NC(=S)NC(=O)C1CC(=O)n1c(-c2ccccc2)nc2ccccc21,104% (inactive)
11,CC1Cc2cc(F)ccc2-n2cccc21 (stereo not given),111% (inactive)
12,Cc1nc(N)[nH]c(=O)c1C,218% (inactive)
13,O=C(CN1C(=O)S/C(=C\c2ccccc2)C1=O)Nc1ncc(Cc2ccccc2Cl)s1,95.1% (inactive)
14,COc1ccc(C(=O)COc2cccc(/C=C3\COc4ccc5ccccc5c4C3=O)c2)cc1,72.1% (inactive)
15,NC(N)=N/N=C/c1ccccc1,99.5% (inactive)
16,O=C(Nc1ccccc1)c1cc2ccccc2s1,61.6% (inactive)
17,N#Cc1nc2c(S(=O)(=O)c3ccc(Cl)cc3)c(N)n(Nc3cccc(Cl)c3)c2nc1C#N,40.1% (inactive)
18,Clc1ccc2c(NCCNc3nc(N4CCOCC4)nc4ccccc34)ccnc2c1,-65.4% (active)
19,Cc1nn(CCO)c(C)c1N=[N+]([O-])c1c(C)nn(CCO)c1C,-45.8% (active)
20,COc1cc(OC)c(NC(=O)c2cc3ccccc3cc2O)cc1Cl,22% (inactive)
